Compound activity as filed in PubChem BioAssay.
An excerpt weighted towards active compounds, which were near 12% of everything screened.
G9a block – qHTS Assay for Inhibitors of Histone Lysine Methyltransferase G9a; Histone-lysine N-methyltransferase EHMT2 (Homo sapiens), Q96KQ7; G9a H3K9 monomethylation, AlphaScreen, 2 h; Potency, µM (highest dose often 102 µM), most hits filed as inhibitors; 350,000 compounds, 8.8% hits; AID 504332, 2011; further: nearly all actives have a fitted effect of over 75% in size
Target sequence (Q96KQ7 913-1193 limits assumed): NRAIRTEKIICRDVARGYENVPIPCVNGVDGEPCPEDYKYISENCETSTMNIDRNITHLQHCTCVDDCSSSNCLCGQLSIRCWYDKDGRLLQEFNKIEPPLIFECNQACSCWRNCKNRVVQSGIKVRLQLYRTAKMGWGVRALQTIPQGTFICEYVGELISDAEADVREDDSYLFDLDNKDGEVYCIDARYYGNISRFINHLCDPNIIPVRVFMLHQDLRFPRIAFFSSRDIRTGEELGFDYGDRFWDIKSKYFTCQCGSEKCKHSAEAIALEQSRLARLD
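Chemiluminescent proximity detection of H3K9 monomethylation, read after 10 min bead incubation in the dark. Reaction: 20 nM G9a, 500 nM biotin-H3K9 peptide, 20 uM SAM cofactor, 2 h, room temperature, following 15 min enzyme-compound preincubation.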
JMJD2A Tudor inh – qHTS Assay for Inhibitors of JMJD2A-Tudor Domain | Potency, µM (doses to about 114 µM), usual class: inhibitors | AlphaScreen JMJD2A-Tudor / H3K4me3 peptide binding | Lysine-specific demethylase 4A (Homo sapiens), O75164 | 390,000 compounds, 4.4% hits; further: nearly all actives have a fitted effect of over 50% in size
HP1b chromo inh – HTS for Inhibitors of HP1-beta Chromodomain Interactions with Methylated Histone Tails. Chromobox protein homolog 1 (Homo sapiens), P83916. AlphaScreen HP1-beta / biotin-H3K9me3 peptide binding. Potency, µM (series often up to 114 µM), hits mostly inhibitors. 390,000 compounds, 0.56% hits; further: nearly all actives have a fitted effect of over 70% in size
Target sequence (P83916 whole entry, looked up): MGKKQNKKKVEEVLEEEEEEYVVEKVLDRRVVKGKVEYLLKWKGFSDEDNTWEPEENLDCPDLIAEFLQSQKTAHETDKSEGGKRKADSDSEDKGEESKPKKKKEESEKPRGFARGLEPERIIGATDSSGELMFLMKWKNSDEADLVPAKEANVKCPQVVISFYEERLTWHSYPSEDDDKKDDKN
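AlphaScreen: HP1-beta (50 nM) preformed 30 min with biotin-H3(1-18)K9me3 peptide (50 nM) in PBS pH 7.4, 0.01% Tween-20. Compound added for 30 min at RT, then streptavidin donor/nickel chelate acceptor beads (10 ug/mL) for 30 min.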
Sfp PPTase inh – qHTS Assay for Inhibitors of Bacillus subtilis Sfp phosphopantetheinyl transferase (PPTase); 4'-phosphopantetheinyl transferase ffp (Bacillus subtilis), Q9F4F7; Biochemical Sfp PPTase activity, qHTS; Potency, µM, hits mostly inhibitors; 310,000 compounds, 3.5% hits; AID 1490, 2009;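 further: the enzyme is Sfp with the accession as filed and its product quenches rhodamine fluorescence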
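Buffer: 50 mM Hepes-Na pH 7.6, 10 mM MgCl2, 0.01% Nonidet P-40, 0.01% BSA. Enzyme 15 nM, pre-exposed to compound 15 min; substrates then added and fluorescence change tracked over 30 min.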
BAZ2B block – qHTS Assay for Inhibitors of BAZ2B | AlphaScreen BAZ2B-H3K14Ac peptide displacement | Bromodomain adjacent to zinc finger domain protein 2B (Homo sapiens), Q9UIF8 | Potency, µM (titrated, usually from 114 µM), hits mostly inhibitors | 360,000 compounds, 4.4% hits; further: nearly all actives have a fitted effect of over 60% in size
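AlphaScreen displacement of biotin-H3(5-23)K14Ac peptide (50 nM final) from BAZ2B (50 nM final) in PBS pH 7.4, 0.01% Tween-20; complex preformed 30 min RT, then compounds (top 110 uM) 30 min RT, beads 20 min dark.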
L3MBTL1 inh – qHTS Assay for the Inhibitors of L3MBTL1; 230,000 compounds, 0.66% hits; Potency, µM (top dose mostly 57.1 µM), actives largely listed as inhibitors; Lethal(3)malignant brain tumor-like protein 1 (Homo sapiens), Q9Y468; AlphaScreen L3MBTL1–H3K9me1 peptide binding; further: nearly all actives have a fitted effect of over 60% in size
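L3MBTL1 50 nM + b-AHA-H3(1-15)K9me1 75 nM, 30 min RT; compound added, 30 min RT; streptavidin donor/Ni-chelate acceptor beads 10 ug/mL each final, 30 min RT dark; AlphaScreen read.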
Sfp inh conf – Confirmation qHTS Assay for Inhibitors of Bacillus subtilis Sfp phosphopantetheinyl transferase (PPTase); 380 compounds, 79% hits; shares compounds with Sfp PPTase inh; Sfp PPTase enzymatic assay, qHTS titration; Potency, µM (series often up to 114 µM), usual class: inhibitors
Target sequence (Q9F4F7 whole entry, looked up): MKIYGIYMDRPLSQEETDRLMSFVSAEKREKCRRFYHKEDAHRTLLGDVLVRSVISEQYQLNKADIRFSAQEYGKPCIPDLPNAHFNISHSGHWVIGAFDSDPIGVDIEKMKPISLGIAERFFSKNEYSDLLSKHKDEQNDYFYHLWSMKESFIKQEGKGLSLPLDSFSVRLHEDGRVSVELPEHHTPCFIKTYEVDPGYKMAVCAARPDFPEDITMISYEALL
Sfp gel assay – Gel-Based Assay for Inhibitors of Bacillus subtilis Sfp phosphopantetheinyl transferase (PPTase). purified Sfp, gel-based phosphopantetheinylation read-out. AID 2707, 2010. 210 compounds, 20% hits. Potency, µM, usual class: inhibitors. shares compounds with Sfp PPTase inh;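 active means potency below 100 µM; inconclusive means dose-dependent response but potency above 100 µM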;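 further: potency is an IC50 for inhibitors of Sfp transfer activity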
A number is an active result; n = inactive; u = inconclusive; x = not tested or not shown; ! = not active in a repeat; [ ] = dose if it differs, or a comment. Unless noted, the call rests on the fitted dose curve; in most records, active means well fitted curve in the direction sought with a large enough effect; inconclusive means small, poorly fitted or top-dose-only effect, or another doubt; inactive means no such curve, though single readings can be large; an effect the other way counts as inactive or inconclusive.

SMILES | G9a block | JMJD2A Tudor inh | HP1b chromo inh | Sfp PPTase inh | BAZ2B block | L3MBTL1 inh | Sfp inh conf | Sfp gel assay
Cc1ccc(CN2CC(C(=O)NCCCn3nc(C)cc3C)CC2=O)cc1 (stereo not drawn) | x | n | n | x | x | x | x | x
CCN(CC)S(=O)(=O)c1cccc(C(=O)OCC(=O)NCc2ccccc2OC)c1 | n | n | n | x | n | n | x | x
COc1ccc(NC(=S)N(CCC(C)C)C2CCN(C(C)C)CC2)cc1Cl | 5µM | n | n | 4µM | n | x | 1.9µM | x
Cc1cc(C(F)(F)F)nn1Cc1ccc(C(=O)NCc2ccco2)o1 | u | n | n | 0.891µM | n | x | 46.9µM | x
Cc1ccc(-c2nn(CC(=O)NN3CCOCC3)c(=O)c3ccccc23)cc1 | n | n | n | n | n | n | x | x
Nc1cc(-c2ccncc2)c[nH]c1=O | 45µM! | n | n | 6.3µM! | n | u | 13µM | u
CCOC(=O)C(CCCCOc1cccc(CC)c1)C(=O)OCC | n | n | n | n | n | n | x | x
c1cnc2ccc3c(c2c1)COCO3 | x | n | n | x | x | x | x | x
COc1ccc([C@H]2CC(=O)C=C(c3ccc(Cl)c(Cl)c3)C2)cc1 | n[0.501 µM] | n | n | x | n | n | x | x
CCOC(=O)c1cc(-c2ccccc2)sc1NC(=O)c1ccc(OC)cc1 | u | u | u | 14.1µM | n | n | 8.35µM | x
COC(=O)c1cc(C)nc(Sc2ccccc2N)n1 | 3.55µM | 44.7µM | u | 2µM | n | n | 4.18µM | x
CCOC(=O)c1ccc(NC(=O)c2c(NC(=O)CCC(=O)O)sc3c2CCCCC3)cc1 | 31.6µM | n | u | 11.2µM | n | n | 11.8µM | n
CCOC(=O)c1cc(=O)n2nc(-c3ccccc3F)nc2s1 | u | u | n | 14µM | n | x | 59µM | x
CC1CCCN(C(=O)c2nn(C)c3c2CSc2ccccc2-3)C1 (stereo not drawn) | x | u | n | 44.7µM | n | n | 52.7µM | x
COc1ccc(C(=O)N(Cc2ccco2)Cc2cccs2)cc1 | x | n | n | x | x | x | x | x
CCn1c(CSCc2ccc(C)cc2)nnc1SCC(=O)N1CCN(c2ccccc2)CC1 | u | u | n | n | u | x | x | x
O=C(CNc1cc(S(=O)(=O)N2CCOCC2)ccc1NCC1CCCO1)Nc1ccc(F)c(F)c1 (stereo not drawn) | u | n | n | n | u | x | x | x
COC(=O)c1ccc(N2CCC(C)CC2)c(N)c1 | 8.9µM | u | u | 32µM | n | x | 19µM | x
CCN(C(=O)CN(C)S(=O)(=O)c1ccc2c(c1)c(=O)n(C)c(=O)n2C)c1ccc(OC)cc1 | n | n | n | x | n | x | x | x
CCOC(=O)Cc1[nH]nc2c1C(c1cc(OC)ccc1OC)C(C#N)=C(N)O2 (stereo not drawn) | n | u | n | n | u | n | x | x
O=C(NCC1COc2ccccc2O1)c1cccc(S(=O)(=O)N2CCCCC2)c1 (stereo not drawn) | n[12.7 µM] | n | n | x | n | n | x | x
O=C1CCCC2=C1C1(CCOCC1)N=C(Nc1nc3ccccc3o1)N2 | x | n | x | x | x | x | x | x
Cn1ccnc1C(O)c1cc(C(C)(C)C)c(O)c(C(C)(C)C)c1 (stereo not drawn) | 50µM | u | n | 45µM | u | n | 47µM | x
COc1ccc2[nH]c(S(=O)Cc3ncc(C)c(OC)c3C)nc2n1 (stereo not drawn) | u | x | x | 44.7µM | x | x | 18.7µM | x
NC(=O)c1sc2nc(-c3ccco3)ccc2c1N | u | n | n | 5.01µM | n | n | 6.63µM | n
SMILES | G9a block | JMJD2A Tudor inh | HP1b chromo inh | Sfp PPTase inh | BAZ2B block | L3MBTL1 inh | Sfp inh conf | Sfp gel assay
Cc1nnsc1C(=O)Nc1ccc(S(=O)(=O)N2CCCCC2)cc1 | n | n | n | n | n | x | x | x
CCC1=C[C@@H]2CN(C1)Cc1c([nH]c3ccccc13)[C@@](C(=O)OC)(c1cc3c(cc1OC)N(C)[C@H]1[C@@](O)(C(=O)OC)[C@H](OC(C)=O)[C@]4(CC)C=CCN5CC[C@]31[C@@H]54)C2 | x | x | x | 14µM | x | x | u | 56µM
Nc1nc2c(ncn2C2CCCC2)c(=O)[nH]1 | x | n | n | x | x | x | x | x
CCOc1c(Cl)cc(/C=C/C(=O)N(CC)CC(=O)NCc2cccs2)cc1OC | n | n | n | x | n | n | x | x
CC=CC1=C(C(=O)O)N2C(=O)[C@H](NC(=O)[C@H](N)c3ccc(O)cc3)[C@@H]2SC1 | u | x | x | 40µM | x | x | 37µM | 19µM
Cc1ccc(Nc2nc(-c3sc(NC(=O)c4ccco4)nc3C)cs2)cc1 | u | u | n | 16µM | u | n | 53µM | u
CC(C)N(CCC(=O)c1ccc2ccccc2c1)Cc1ccccc1 | 1.68µM | 50.1µM | n | 3.98µM | n | n | 14.8µM | u
CCCCCCCCCc1nc(N)n[nH]1 | x | n | n | n | n | n | x | x
CN1CCC(=C2c3ccccc3C=Cc3ccccc32)CC1 | n | n | n | 45µM! | n | n | 83µM | n
CCC1CC2(C)NC(=O)c3c(sc4c3CC(C)(C)OC4)N2C1=O (stereo not drawn) | 31.6µM | n | u | 15.8µM | n | n | 18.7µM | x
c1cncc(Nc2nc(-c3cccs3)cs2)c1 | u | 20µM | u | 5µM | u | n | 30µM | u
CCN(c1ccccc1)S(=O)(=O)c1ccc(Cl)c(C(=O)NCC2CCCO2)c1 (stereo not drawn) | n | n | n | n | n | x | x | x
Cn1c(=O)[nH]c2c(cnn2C)c1=O | x | n | n | x | x | x | x | x
O=C(NCCCN1CCOCC1)c1sc2cc([N+](=O)[O-])ccc2c1Cl | 0.89µM | 79µM | u | 0.89µM | n | n | 2.4µM | x
Nc1nc2c(s1)CCc1c-2cnn1-c1ccccc1 | u | 25µM | 11µM | 2.5µM | 45µM | 32µM | 7.4µM | x
Cc1nc2sc3c(c2c(=O)o1)CCC3 | u | n | n | 16µM | n | n | u | u
O=C(COC(=O)c1cncc(Br)c1)NCc1ccco1 | n[0.0925 µM] | n | n | 13µM | 32µM | n | 47µM | n
Cc1ccc(NC(=O)CSc2nc3nccnc3c(=O)n2CCc2c[nH]c3ccccc23)c(C)c1 | n | n | n | x | n | x | x | x
COc1ccc2[nH]c(=O)c(CN(C(=O)c3ccco3)C3CCCCC3)cc2c1 | u | n | n | 7.94µM | n | x | 37.3µM | n
CN(C)c1nc(N/N=C/c2ccccc2O)nc(Nc2ccc(F)cc2)n1 | n | n | n | n | u | x | x | x
